We go through 24 molecules from PubChem BioAssay (NCATS).

The target in assay [1] is Rap guanine nucleotide exchange factor 3 (Homo sapiens) (UniProt O95398). Briefly: Confirmatory qHTS for antagonist of cAMP-regulated guanine nucleotide exchange factor 3 (EPAC1) (AID 1645880). Note: nearly all actives have a fitted effect of over 55% in size. Note: potency is the fitted concentration of half-maximal effect. In a few lines: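 Nucleotide exchange uses 100 nM EPAC1, 250 nM RAP1B-BODIPY-GDP and 50 uM GDP, with compounds in a concentration-titration series. After 5 min at room temperature, fluorescence (480 nm ex/540 nm em) is read every 5 min for 30 min. Data are normalized to control ATA and DMSO.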
Chain of Rap guanine nucleotide exchange factor 3 (Homo sapiens) (O95398 whole entry, looked up): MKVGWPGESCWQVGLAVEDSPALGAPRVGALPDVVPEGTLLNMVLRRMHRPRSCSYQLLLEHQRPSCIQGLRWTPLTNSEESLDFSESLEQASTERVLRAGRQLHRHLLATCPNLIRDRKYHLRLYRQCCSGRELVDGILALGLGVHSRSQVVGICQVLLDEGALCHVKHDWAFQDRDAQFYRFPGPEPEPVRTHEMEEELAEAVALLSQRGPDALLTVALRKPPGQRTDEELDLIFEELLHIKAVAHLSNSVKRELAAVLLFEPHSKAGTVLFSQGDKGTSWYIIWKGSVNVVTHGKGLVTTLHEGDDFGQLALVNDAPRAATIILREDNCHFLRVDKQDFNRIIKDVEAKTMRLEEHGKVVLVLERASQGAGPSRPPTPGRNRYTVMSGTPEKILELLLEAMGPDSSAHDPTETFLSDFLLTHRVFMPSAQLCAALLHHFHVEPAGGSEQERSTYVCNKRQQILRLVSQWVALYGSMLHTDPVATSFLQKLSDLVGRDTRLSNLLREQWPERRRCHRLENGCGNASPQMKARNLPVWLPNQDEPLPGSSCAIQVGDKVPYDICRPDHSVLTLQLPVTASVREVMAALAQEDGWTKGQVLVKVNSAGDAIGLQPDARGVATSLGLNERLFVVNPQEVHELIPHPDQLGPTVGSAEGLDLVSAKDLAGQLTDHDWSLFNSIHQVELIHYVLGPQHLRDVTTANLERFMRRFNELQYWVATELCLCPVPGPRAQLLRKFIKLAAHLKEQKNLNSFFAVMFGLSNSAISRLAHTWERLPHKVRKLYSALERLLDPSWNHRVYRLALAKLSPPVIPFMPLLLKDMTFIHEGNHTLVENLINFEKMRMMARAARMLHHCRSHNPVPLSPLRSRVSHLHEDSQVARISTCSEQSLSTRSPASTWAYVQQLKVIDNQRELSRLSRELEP
(In general: In qHTS, concentration-response curves come from the screen itself.)

Assay [2] shares this target. Put plainly: Confirmatory qHTS for agonist of cAMP-regulated guanine nucleotide exchange factor 3 (EPAC1) (AID 1645881).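 Note: EPAC1 catalysed release of BODIPY-GDP from Rap1B seen as fluorescence loss; 100% = effect of cAMP agonist control; nearly all actives have a fitted effect of over 75% in size.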
Assay [3] has as its target Rap guanine nucleotide exchange factor 4 (Homo sapiens) (UniProt Q8WZA2). Briefly: Confirmatory qHTS for agonist of cAMP-regulated guanine nucleotide exchange factor 4 (EPAC2) (AID 1645884).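 Note: nucleotide exchange releases bodipy-GDP from Rap1 and this lowers its fluorescence; % is set by controls: 0 for no effect and ±100 for the full control effect; nearly all actives have a fitted effect of over 65% in size.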
The target is the same in assay [4]. Put plainly: Confirmatory qHTS for antagonist of cAMP-regulated guanine nucleotide exchange factor 4 (EPAC2) (AID 1645885). For activity change, negative = inhibition: % is set by controls: 0 for no effect and ±100 for the full control effect. Note: nearly all actives have a fitted effect of over 25% in size. Note: potency is the fitted concentration of half-maximal effect.
In assay [5] the target is Rap guanine nucleotide exchange factor 3 (Homo sapiens) (UniProt O95398). Briefly: Counterscreen qHTS for antagonist of cAMP-regulated guanine nucleotide exchange factor 3 (EPAC1) (AID 1645888).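 Note: fluorescence loss as bound BODIPY-GDP is released from Rap1B; % of control where 0% means no effect.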 In a few lines:
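Rap1B–BODIPY-GDP (250 nM) with 50 uM GDP; compounds pin-transferred to 9.74 nM–152 uM final (activator) or from 7.32 nM upwards (inhibitor). Fluorescence Ex/Em 480/540 nm read at 5 and 30 min, then after adding cAMP or buffer, at room temperature.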
For orientation: Counterscreens check selectivity or assay interference.

Records with an inconclusive call do not appear. Values without a mark were called inactive. Activity calls are given as the source filed them. Calls come from the whole dose curve; as a rule, active = well fitted curve in the direction sought with a large enough effect; inconclusive = small, poorly fitted or top-dose-only effect, or another doubt; inactive = no such curve, though single readings can be large; an effect the other way counts as inactive or inconclusive.

Chain of Rap guanine nucleotide exchange factor 4 (Homo sapiens) (Q8WZA2 whole entry, looked up): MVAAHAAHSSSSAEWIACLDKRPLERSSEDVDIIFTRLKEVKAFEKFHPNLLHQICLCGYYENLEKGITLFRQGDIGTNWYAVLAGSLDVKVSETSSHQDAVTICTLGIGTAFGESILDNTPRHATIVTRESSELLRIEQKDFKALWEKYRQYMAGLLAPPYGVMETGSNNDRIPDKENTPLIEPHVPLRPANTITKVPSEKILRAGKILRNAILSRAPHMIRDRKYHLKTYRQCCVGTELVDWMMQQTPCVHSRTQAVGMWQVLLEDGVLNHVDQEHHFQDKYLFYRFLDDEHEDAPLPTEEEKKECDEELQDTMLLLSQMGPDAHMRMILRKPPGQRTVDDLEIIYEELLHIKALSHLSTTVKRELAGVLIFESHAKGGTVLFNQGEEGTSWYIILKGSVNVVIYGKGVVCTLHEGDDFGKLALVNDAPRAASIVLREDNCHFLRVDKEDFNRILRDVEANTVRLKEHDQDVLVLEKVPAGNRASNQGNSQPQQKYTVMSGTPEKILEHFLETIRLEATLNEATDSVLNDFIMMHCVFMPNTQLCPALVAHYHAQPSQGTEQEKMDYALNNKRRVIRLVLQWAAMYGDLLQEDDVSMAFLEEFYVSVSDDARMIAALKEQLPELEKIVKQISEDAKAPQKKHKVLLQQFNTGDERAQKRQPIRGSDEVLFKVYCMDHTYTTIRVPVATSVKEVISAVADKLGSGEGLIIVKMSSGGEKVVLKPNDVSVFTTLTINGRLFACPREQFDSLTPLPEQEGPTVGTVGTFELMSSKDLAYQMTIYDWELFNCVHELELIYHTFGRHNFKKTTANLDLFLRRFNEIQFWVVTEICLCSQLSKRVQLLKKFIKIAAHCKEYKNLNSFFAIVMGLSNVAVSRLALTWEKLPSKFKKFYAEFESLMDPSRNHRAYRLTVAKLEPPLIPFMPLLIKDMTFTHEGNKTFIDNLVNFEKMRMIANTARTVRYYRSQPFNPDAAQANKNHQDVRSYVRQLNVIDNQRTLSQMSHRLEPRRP

On to `Cc1ccc(NC(=O)C2CCN(S(=O)(=O)c3ccc4c(c3)OCCCO4)CC2)nc1`, for which the Potency result in assay [1], in assay [2] and in assay [4] was “inactive” throughout. Also, in assay [3], the activation is 6.5% [at 17.1 µM, percent relative to cAMP agonist control]. Besides, the activity change, negative = inhibition in assay [5] is 13.4% [at 30.8 µM].

Consider `O=C(Nc1cccs1)Nc1ccccc1Cl`, for which the Potency result in assay [1], in assay [2] and in assay [4] was “inactive” in each case. In addition, the activation in assay [3] is 6.52% [at 17.1 µM, percent relative to cAMP agonist control]. For the same molecule, the activity change, negative = inhibition in assay [5] is 6.73% [at 30.8 µM].

As to `O=C(NCc1ccccc1)c1ccc2nc(-c3ccco3)c(-c3ccco3)nc2c1`, in assay [1], the Potency is 16.9 µM (active). Also, the Potency result in assay [2], in assay [3], in assay [4] and in assay [5] was “inactive” throughout.

As to `CS(=O)(=O)c1cccc(C(=O)OCC(=O)c2ccc3c(c2)OCCO3)c1`, the Potency result in assay [1], in assay [2] and in assay [4] was “inactive” throughout. Also, the activation in assay [3] was 8.5% [at 17.1 µM, percent relative to cAMP agonist control]. For the same molecule, the activity change, negative = inhibition in assay [5] is -4.85% [at 30.8 µM].

As for `CCOC(=O)C1CCN(C(c2cc(OC)c(OC)c(OC)c2)c2sc3nc(C)nn3c2O)CC1` (stereo not given), the Potency entry in assay [1], in assay [2] and in assay [4] was “inactive” each time. Also, in assay [3], the activation is 3.51% [at 17.1 µM, percent relative to cAMP agonist control]. Also, in assay [5], the activity change, negative = inhibition is -38.9% [at 30.8 µM].

As for `Cc1ccc(S(=O)(=O)Nc2ccccc2C=Nc2cccc(C)c2C)cc1`, the Potency result in assay [1], in assay [2], in assay [3], in assay [4] and in assay [5] was “inactive” each time.

`CC1=Nc2ccccc2/C1=C/c1sc(=S)n(-c2cccc(C(=O)O)c2)c1O`: the Potency in assay [1] was 44.7 µM (active). Also, the Potency result in assay [2] and in assay [4] was “inactive” throughout. For the same molecule, the activation in assay [3] is 2.42% [at 17.1 µM, percent relative to cAMP agonist control]. Also, the activity change, negative = inhibition in assay [5] was 11.8% [at 30.8 µM].

In the case of `CCOc1cc(/C=C2\SC(=S)N(NS(=O)(=O)c3ccccc3)C2=O)ccc1O`, the Potency in assay [1] was 33.8 µM (active); in assay [4] it was 42.6 µM (active). The Potency entry in assay [2], in assay [3] and in assay [5] was “inactive” each time.

In the case of `N#CC1=C(N)SC(N)=C(C#N)C1c1cccc(Oc2ccccc2)c1`, the Potency in assay [1] is 67.5 µM (active). Further, the Potency entry in assay [2], in assay [3], in assay [4] and in assay [5] was “inactive” in each case.

In the case of `O=C(CN1CCOCC1)Nc1ccccc1Sc1ccc(Cl)cc1`, the Potency result in assay [1], in assay [2], in assay [3], in assay [4] and in assay [5] was “inactive” each time.

Turning to `COCCn1cnnc1SCC(=O)Nc1sc2c(c1C#N)CCC2`, the Potency result in assay [1], in assay [2] and in assay [4] was “inactive” throughout. In assay [3], the activation was 9.93% [at 17.1 µM, percent relative to cAMP agonist control]. Further, the activity change, negative = inhibition in assay [5] was 9.73% [at 30.8 µM].

For the molecule `Cc1ccc(OCCn2cccn2)c(C)c1`, the Potency result in assay [1], in assay [2], in assay [3], in assay [4] and in assay [5] was “inactive” each time.

Turning to `CC1Oc2ccc(C#N)cc2N(Cc2ccccc2OC(F)(F)F)C1=O` (stereo not given), the Potency result in assay [1], in assay [2] and in assay [4] was “inactive” throughout. Besides, the activation in assay [3] is 4.28% [at 17.1 µM, percent relative to cAMP agonist control]. Besides, the activity change, negative = inhibition in assay [5] was -10.7% [at 30.8 µM].

With `COc1ccc(C(=O)c2c(-c3ccc(OC)cc3)oc3ccccc23)cc1`, the Potency result in assay [1], in assay [2], in assay [3] and in assay [5] was “inactive” throughout. In addition, in assay [4], the Potency was 15.1 µM (active).

Turning to `Cc1ccc(-c2cc([C@H]3[C@@H]4C=CCC[C@@]4(C)C(=O)N3Cc3ccccc3)ccc2F)cc1`, the Potency result in assay [1], in assay [2] and in assay [4] was “inactive” in each case. Besides, the activation in assay [3] is -2.1% [at 17.1 µM, percent relative to cAMP agonist control]. For the same molecule, the activity change, negative = inhibition in assay [5] is -9.39% [at 30.8 µM].

In the case of `COc1ccc(OCC(=O)NCCC2=CCCCC2)c([N+](=O)[O-])c1`, the Potency result in assay [1], in assay [2] and in assay [4] was “inactive” throughout. Also, the activation in assay [3] was 7.73% [at 17.1 µM, percent relative to cAMP agonist control]. For the same molecule, the activity change, negative = inhibition in assay [5] was -6.06% [at 30.8 µM].

Take `CCc1cccc2sc(N3CCN(C(=O)C4CC4)CC3)nc12`: the Potency entry in assay [1], in assay [2], in assay [3] and in assay [5] was “inactive” in each case. The outcome in assay [4] is “inactive [at 12.7 µM]”.

Regarding `Cc1ccc(-n2nc(C(=O)N(C)c3ccc(C)c(C)c3)c3c4ccccc4n(C)c3c2=O)cc1`, the Potency entry in assay [1], in assay [2], in assay [3] and in assay [5] was “inactive” in each case. In assay [4], the outcome was “inactive [at 12.7 µM]”.

In the case of `COC(=O)c1ccc2c(=O)n3nc(Nc4cc(OC)ccc4OC)sc3nc2c1`, the Potency entry in assay [1], in assay [2], in assay [3], in assay [4] and in assay [5] was “inactive” each time.

With `COc1cccc(CNC(=O)CCCn2nc(C)c3c(C)n(-c4ccc(C)cc4)nc3c2=O)c1OC`, the Potency entry in assay [1], in assay [2], in assay [3], in assay [4] and in assay [5] was “inactive” each time.

Regarding `Cc1ccc2cc(CN(Cc3ccco3)C(=O)c3ccco3)c3nnnn3c2c1`, the Potency result in assay [1], in assay [2], in assay [3] and in assay [5] was “inactive” each time. In addition, the Potency in assay [4] was 75.7 µM (active).

As to `COc1ccc2c(c1)c1nnc(SCC(=O)NC3CC3)nc1n2C`, the Potency entry in assay [1], in assay [2], in assay [3] and in assay [5] was “inactive” in each case. Moreover, the Potency in assay [4] is 84.9 µM (active).

For the molecule `COc1ccc(NC(=O)COc2ccccc2C#N)c(S(=O)(=O)N2CCCCC2)c1`, the Potency result in assay [1], in assay [2], in assay [3], in assay [4] and in assay [5] was “inactive” each time.

Turning to `OCc1cccc(-c2cnc3c(Nc4cccc(OC(F)(F)C(F)F)c4)nccn23)c1`, the Potency result in assay [1], in assay [2] and in assay [4] was “inactive” each time. Moreover, the activation in assay [3] is -0.754% [at 17.1 µM, percent relative to cAMP agonist control]. Also, the activity change, negative = inhibition in assay [5] is 9.1% [at 30.8 µM].
